Compound activity deposited in PubChem BioAssay by Center for Chemical Genomics, University of Michigan.
This excerpt belongs to a sample that is enriched for hits.
Dicer inh – inhibitors of human Dicer processing of pre-microRNA | cat-ELCCA pre-miR-21 Dicer processing, chemiluminescence; hits give high values | hit rate 6% among 47,000 | z-score at 25 µM; in the data active = z-score above about 3, passing the limit was not always enough;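 note: plate controls were vehicle for no effect and no enzyme for full effect; higher signal means more uncleaved substrate so more Dicer inhibition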
Target sequence (Q9UPY3 whole entry, looked up): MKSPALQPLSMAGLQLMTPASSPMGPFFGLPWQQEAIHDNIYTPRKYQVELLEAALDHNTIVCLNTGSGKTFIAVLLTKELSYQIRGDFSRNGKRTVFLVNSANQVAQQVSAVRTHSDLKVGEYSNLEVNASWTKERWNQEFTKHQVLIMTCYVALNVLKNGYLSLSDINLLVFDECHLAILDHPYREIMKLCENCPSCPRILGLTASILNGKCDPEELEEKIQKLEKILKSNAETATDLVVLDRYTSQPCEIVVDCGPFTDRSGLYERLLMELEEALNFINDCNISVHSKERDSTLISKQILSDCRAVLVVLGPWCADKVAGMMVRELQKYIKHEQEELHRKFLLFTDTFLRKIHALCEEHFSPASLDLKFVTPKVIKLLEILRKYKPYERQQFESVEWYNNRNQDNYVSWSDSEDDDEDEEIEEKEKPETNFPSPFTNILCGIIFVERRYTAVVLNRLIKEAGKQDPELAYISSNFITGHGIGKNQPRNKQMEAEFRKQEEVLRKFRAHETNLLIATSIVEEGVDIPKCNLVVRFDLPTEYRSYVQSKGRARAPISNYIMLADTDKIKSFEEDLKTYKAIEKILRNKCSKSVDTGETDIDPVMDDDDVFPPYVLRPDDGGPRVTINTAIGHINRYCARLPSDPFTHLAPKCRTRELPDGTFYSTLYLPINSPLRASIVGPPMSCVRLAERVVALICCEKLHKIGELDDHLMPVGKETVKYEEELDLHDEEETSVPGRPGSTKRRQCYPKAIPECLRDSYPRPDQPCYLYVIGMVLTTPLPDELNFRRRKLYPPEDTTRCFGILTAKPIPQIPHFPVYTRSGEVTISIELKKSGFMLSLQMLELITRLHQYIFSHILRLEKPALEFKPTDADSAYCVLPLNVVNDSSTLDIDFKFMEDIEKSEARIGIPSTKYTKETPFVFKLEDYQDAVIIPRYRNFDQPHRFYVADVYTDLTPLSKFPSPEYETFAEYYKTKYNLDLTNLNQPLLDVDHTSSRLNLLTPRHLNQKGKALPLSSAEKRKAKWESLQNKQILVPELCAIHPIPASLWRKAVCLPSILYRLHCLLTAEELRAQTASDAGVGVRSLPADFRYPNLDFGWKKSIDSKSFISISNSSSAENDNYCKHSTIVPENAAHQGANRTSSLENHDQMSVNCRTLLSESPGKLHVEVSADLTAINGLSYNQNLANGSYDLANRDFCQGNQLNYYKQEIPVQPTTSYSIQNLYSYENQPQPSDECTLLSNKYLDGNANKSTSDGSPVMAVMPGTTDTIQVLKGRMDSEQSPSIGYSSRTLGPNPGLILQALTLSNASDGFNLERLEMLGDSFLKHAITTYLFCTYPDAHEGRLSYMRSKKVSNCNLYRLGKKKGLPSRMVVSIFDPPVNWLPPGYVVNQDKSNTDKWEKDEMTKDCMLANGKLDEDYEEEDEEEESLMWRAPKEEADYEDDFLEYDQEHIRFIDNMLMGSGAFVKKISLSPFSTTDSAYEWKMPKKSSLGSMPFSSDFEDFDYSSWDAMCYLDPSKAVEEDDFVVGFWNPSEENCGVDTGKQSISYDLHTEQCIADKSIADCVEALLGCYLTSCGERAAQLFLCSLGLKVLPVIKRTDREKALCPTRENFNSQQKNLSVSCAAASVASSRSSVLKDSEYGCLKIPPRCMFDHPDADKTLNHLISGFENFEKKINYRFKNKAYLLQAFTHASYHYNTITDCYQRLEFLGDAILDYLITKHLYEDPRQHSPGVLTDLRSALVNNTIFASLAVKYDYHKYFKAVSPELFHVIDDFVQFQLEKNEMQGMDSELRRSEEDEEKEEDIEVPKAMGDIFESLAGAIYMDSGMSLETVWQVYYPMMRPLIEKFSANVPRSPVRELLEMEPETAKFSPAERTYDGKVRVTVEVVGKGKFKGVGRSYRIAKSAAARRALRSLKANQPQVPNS
An asterisk follows results filed as active.

SMILES	Dicer inh
COc1ccc(C2Nc3ccc(C(=O)c4ccccc4)cc3NC3=C2C(=O)CCC3)c(OC)c1 (centres undefined)	1.94
Cc1ccc(N2CC(O)=C(c3nc4ccccc4s3)C2=N)cc1C	2.72
Cc1ccc(-c2nnc(-c3ccc(Br)cc3)o2)cc1	3.77*
CC1(C)CC(=O)C2=C(C1)Nc1nc(-c3cccc(Cl)c3)nn1C2c1ccc2c(c1)OCO2 (centres undefined)	2.23
COc1ccc(-c2nc(S(=O)(=O)c3ccccc3)c(N3CCCCC3)o2)cc1OC	1.46
CCNc1nc2ccc(Cl)cc2nc1NCC	4.63*
N/C(=N\OCc1ccc(Cl)cc1)c1cc(Cl)c(N)c(Cl)c1	0.02
COc1cc(OC)cc(N2C(=O)c3nccnc3C2=O)c1	11.8
CCN(CC)c1c([N+](=O)[O-])c(=O)sc2ccccc12	-1.17
Cc1ccc(Sc2ccccc2C(=O)O)c(S(N)(=O)=O)c1	0.08
c1ccc2c(CC3=NCCN3)cccc2c1	2.72
CN1C(=O)C2(/C(=C(/O)c3ccc(F)cc3)C(=O)C(=O)N2CCCN2CCOCC2)c2ccccc21 (centres undefined)	0.07
CC(C)N(C(=O)CN(C#N)c1nc(N(C)C)nc(N(C)C)n1)c1ccccc1	5.21*
CCSC1=C(C#N)C(=O)NC(C)S1 (centres undefined)	-1.45
Cc1nc2ccccc2c2c1C(=O)N(c1cccc(C(=O)OCC(=O)C(C)(C)C)c1)C2=O	-1.54
CC1=C(C(=O)OCCOc2ccccc2)C(c2coc3ccccc3c2=O)C2=C(CC(C)(C)CC2=O)N1 (centres undefined)	3.41*
COc1ccc(OC)c(CN2CCN(Cc3ccc(OC)c(Br)c3)CC2)c1	-0.14
Cc1nnc(N2C(=O)C(O)=C(C(=O)c3cccs3)C2c2ccc(F)cc2)s1 (centres undefined)	3.77*
CCCCCCOc1ccc(N2C(=O)CC(N3CCSCC3)C2=O)cc1 (centres undefined)	-1.32
C=CCn1c2ccccc2n2ncnc12	1.47
O=C1C=C(NCCc2ccccc2)CC(c2ccco2)C1 (centres undefined)	5.65*
COC(=O)c1ccc(Oc2nc3c(c(=O)n(C)c(=O)n3C)n2Cc2ccc(Br)cc2)cc1	-0.76
COc1cccc(C2CC(c3ccc(Br)cc3)=NN2C(=O)CCC(=O)O)c1OC (centres undefined)	-0.46
CSCCC1Oc2ccccc2C2CC(c3ccccc3O)=NN12 (centres undefined)	3.78
CSc1nnc2c(n1)OC(c1ccc(O)c(O)c1)Nc1ccccc1-2 (centres undefined)	4.4*
SMILES	Dicer inh
COc1cc(N)c(Cl)cc1C(=O)OCCN1CCCCC1	-0.67
CCOC(=O)C1=C(C)Nc2nc3ccccc3n2C1c1sccc1C (centres undefined)	-0.78
Clc1ccc(-c2nn3c(-c4ccccc4)nnc3s2)cc1	3.09*
Cc1nc(N2C(=O)c3oc4ccccc4c(=O)c3C2c2ccco2)sc1C (centres undefined)	0.12
CC(C)n1c(Oc2ccc(F)cc2)nc2c1c(=O)n(C)c(=O)n2C	0.6
COc1ccccc1C1C(C(=O)OCC(C)C)=C(C)NC2=C1C(=O)CC(c1ccccc1)C2 (centres undefined)	5.01*
COc1ccc(CCN2C(=O)C(Oc3ccccc3)C2c2ccc3c(c2)OCO3)cc1 (centres undefined)	3.39*
O=C(CSc1nc2ccccc2nc1N1CCCCC1)NC1CCCCC1	1.56
CCOc1cc(C2c3c(oc4ccccc4c3=O)C(=O)N2c2ccc(C)cn2)ccc1O (centres undefined)	4.74*
C#CCSc1n[nH]c(-c2ccc(C(C)(C)C)cc2)n1	1.15
CCOc1c(Nc2cccc(OC)c2)c(=O)c1=O	-0.58
Fc1ccc(NC(=S)N2CCCCC2CCN2CCOCC2)cc1 (centres undefined)	-0.25
O=C(O)COCC(=O)Nc1ccccn1	0.85
O=C(O)c1cccc2cccc(-c3cccc4cccc(C(=O)O)c34)c12	-1.59
COC(=O)c1ccc([C@@H]2Nc3ccccc3[C@@H]3C=CC[C@@H]32)cc1	1.1
O=c1oc2cc3occ(-c4ccccc4)c3cc2c2ccccc12	-0.19
COc1ccc(-c2noc(/C=C/c3ccccc3Cl)n2)cc1OC	0.46
Cc1cc(Br)c(-n2cccc2)c(Br)c1Cl	-1.15
Cc1nc(NC2=NCCC(=O)N2)nc2ccccc12	1.02
Fc1ccc(-c2nc3ncccc3o2)cc1	3.27*
CCOc1ccc(C2c3c(oc4ccc(C)cc4c3=O)C(=O)N2c2ccccn2)cc1 (centres undefined)	1.08
CCN1C(=O)C2(/C(=C(/O)c3ccccc3)C(=O)C(=O)N2CCCN(C)C)c2ccccc21 (centres undefined)	3.56*
S=c1[nH]nc(Cc2ccccc2)n1-c1ccccc1	-0.51
COc1cccc(C(=O)CN2C(=O)/C(=C/c3ccco3)N=C2c2ccccc2)c1	1.18
COc1ccc([N+](=O)[O-])c(OC)c1C(=O)Nc1ccc(F)c(Cl)c1	-0.3
SMILES	Dicer inh
O=C(Nc1ccc(Cl)cc1)Nc1cc(C2CC2)nn1-c1ccccc1	-0.59
CC(=O)Oc1ccc2occ(C(=O)c3ccc(Cl)cc3)c2c1	5.83
Cc1nnc(N2C(=O)C(O)=C(C(=O)c3ccco3)C2c2ccc(Cl)cc2)s1 (centres undefined)	4.21*
C=C(C)Cc1c(C)nc(SC)[nH]c1=O	0.94
O=C(NCc1nc(-c2ccc(C(F)(F)F)cc2)no1)c1ccccc1C(F)(F)F	1.04
COC(=O)c1ccc(COc2ccc3c(=O)c(-c4ccc(Cl)cc4)coc3c2)cc1	0.89
CCOC(=O)c1c(NC(=O)Nc2sc(C)c(-c3ccccc3)c2C(=O)OCC)sc(C)c1-c1ccccc1	-1.72
Cc1ccc(N2C(=O)c3oc4ccccc4c(=O)c3C2c2cccc(O)c2)nc1 (centres undefined)	1.12
Nc1ccccc1SC1CC(=O)N(c2cccc(Br)c2)C1=O (centres undefined)	0.08
Cc1[nH]n(-c2ccccc2)c(=O)c1N=Nc1c(C)n(C)n(-c2ccccc2)c1=O	-3.97
Cc1cccc(C2C3=C(CC(C)(C)CC3=O)N=C3c4ccccc4C(=O)C32)c1 (centres undefined)	-0.39
CN1C(=O)c2cccc3cccc(c23)C1=O	-1.13
CCOC(=O)c1ccc(N2CCOCC2)c(NS(=O)(=O)c2cc(Br)c(Cl)s2)c1	2.02
Cc1nnc(Nc2ccc(Cl)cc2)s1	2.78
COc1ccc(/C=C/c2nn3c(COc4ccccc4)nnc3s2)cc1	-1.47
Cc1cccc(Cl)c1NC(=S)N1CCCC1	-1.47
N#CCCC1CCCCCCCCCCC1=O (centres undefined)	-1.76
COc1ccc(/C=C/c2nc3ccccc3n2C)cc1	1.15
Cc1nn2c(=O)c(NC(=O)c3ccc(F)cc3)cnc2s1	-2.35
Cc1onc(-c2ccccc2)c1C(=O)NC1CCCCC1NC(=O)c1c(-c2ccccc2)noc1C (centres undefined)	-0.3
CS/C(=C(/C#N)S(=O)(=O)c1ccc(Cl)cc1)N1CCSCC1	-4.21
O=C(O)CCCC(=O)c1c[nH]c2ccccc12	0.77
FC(F)(F)Oc1ccccc1NC(=S)N1CCc2c([nH]c3ccccc23)C1C(F)(F)F (centres undefined)	-6.98
Clc1ccccc1-c1nnc2sc(/C=C/c3ccccc3)nn12	1.29
O=C(O)CSc1nc(SCC(=O)O)c2ccccc2n1	1.4
SMILES	Dicer inh
CC(C)(C)c1ccc(-c2nnc(NC(=O)C(Cl)(Cl)Cl)s2)cc1	-0.32
Cc1ccc(C(=O)Nc2cnc3sc(C)nn3c2=O)cc1	4.79*
CC(C)NC(=O)c1cc2n(n1)C(C(F)(F)F)CC(c1ccc(Br)cc1)N2 (centres undefined)	1.77
O=C(O)c1cc(-c2ccccn2)nc2ccccc12	-0.85
COC(=O)c1cscc1OS(=O)(=O)c1ccc(Cl)cc1	0.22
O=S(=O)(Nc1ccc2oc(-c3ccc(Cl)cc3)nc2c1)c1ccccc1	4.03*
